These results are taken from ChEMBL document CHEMBL1961873, “Compounds: GSK PKIS; Assays: Nanosyn kinase panel” (2012).

The inhibition is the change of the read-out against control, counted positive when it falls.

Assay [1] addresses T1, 3-phosphoinositide-dependent protein kinase 1 (Homo sapiens) (UniProt O15530).
T1 sequence (whole entry): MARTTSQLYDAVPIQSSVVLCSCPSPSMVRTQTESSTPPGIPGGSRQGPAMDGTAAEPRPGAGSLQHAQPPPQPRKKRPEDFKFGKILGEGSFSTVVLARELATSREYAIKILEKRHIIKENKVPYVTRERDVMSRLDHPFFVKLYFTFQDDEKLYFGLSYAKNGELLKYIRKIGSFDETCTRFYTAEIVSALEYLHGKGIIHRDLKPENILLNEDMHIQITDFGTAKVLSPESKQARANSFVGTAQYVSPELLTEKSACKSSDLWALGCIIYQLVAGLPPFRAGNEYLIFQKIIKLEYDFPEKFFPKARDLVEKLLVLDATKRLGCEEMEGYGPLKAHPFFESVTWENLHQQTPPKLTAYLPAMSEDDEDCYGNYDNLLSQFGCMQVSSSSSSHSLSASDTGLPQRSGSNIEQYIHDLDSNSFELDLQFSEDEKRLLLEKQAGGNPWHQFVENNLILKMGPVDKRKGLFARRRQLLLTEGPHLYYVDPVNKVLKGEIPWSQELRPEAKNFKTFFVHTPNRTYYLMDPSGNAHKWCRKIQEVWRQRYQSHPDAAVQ
To be noted: at 0.1 µM.

The target in assay [2] is cAMP-dependent protein kinase catalytic subunit alpha (Homo sapiens) (UniProt P17612). To be noted: at 0.1 µM.
Assay [3] has the same target. To be noted: at 1 µM.
Assay [4] has as its target Protein kinase C alpha type (Homo sapiens) (UniProt P17252). To be noted: at 0.1 µM.
The target is the same in assay [5]. To be noted: at 1 µM.
In assay [6] the target is Protein kinase C beta type (Homo sapiens) (UniProt P05771). To be noted: at 0.1 µM.
Protein kinase C beta type (Homo sapiens), sequence (P05771 2-671 limits assumed): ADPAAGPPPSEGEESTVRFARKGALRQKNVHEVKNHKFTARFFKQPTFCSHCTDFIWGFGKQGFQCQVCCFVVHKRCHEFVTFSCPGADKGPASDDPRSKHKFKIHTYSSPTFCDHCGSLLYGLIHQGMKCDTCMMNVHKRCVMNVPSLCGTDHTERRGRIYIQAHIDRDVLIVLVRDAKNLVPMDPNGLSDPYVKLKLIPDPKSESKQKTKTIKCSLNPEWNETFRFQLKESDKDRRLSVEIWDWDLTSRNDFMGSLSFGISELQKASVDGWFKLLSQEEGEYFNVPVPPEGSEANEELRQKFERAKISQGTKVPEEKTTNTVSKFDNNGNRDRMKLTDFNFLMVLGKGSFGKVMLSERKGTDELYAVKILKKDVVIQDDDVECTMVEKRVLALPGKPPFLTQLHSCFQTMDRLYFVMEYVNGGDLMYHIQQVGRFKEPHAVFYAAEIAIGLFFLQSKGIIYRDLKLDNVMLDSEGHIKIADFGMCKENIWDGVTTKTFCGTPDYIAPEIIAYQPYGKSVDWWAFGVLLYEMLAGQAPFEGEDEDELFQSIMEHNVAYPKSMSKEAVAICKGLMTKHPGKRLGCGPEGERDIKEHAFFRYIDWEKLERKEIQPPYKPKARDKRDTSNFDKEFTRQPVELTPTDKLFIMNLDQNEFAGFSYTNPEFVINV
For assay [7] the target is unchanged. To be noted: at 1 µM.
Assay [8] concerns the target Protein kinase C eta type (Homo sapiens) (UniProt P24723). To be noted: at 0.1 µM.
Assay [9] has the same target. To be noted: at 1 µM.
Assay [10] deals with Protein kinase C gamma type (Homo sapiens) (UniProt P05129). To be noted: at 0.1 µM.
The target is the same in assay [11]. To be noted: at 1 µM.
The target of assay [12] is T2, Protein kinase C iota type (Homo sapiens) (UniProt P41743).
T2 sequence (whole entry): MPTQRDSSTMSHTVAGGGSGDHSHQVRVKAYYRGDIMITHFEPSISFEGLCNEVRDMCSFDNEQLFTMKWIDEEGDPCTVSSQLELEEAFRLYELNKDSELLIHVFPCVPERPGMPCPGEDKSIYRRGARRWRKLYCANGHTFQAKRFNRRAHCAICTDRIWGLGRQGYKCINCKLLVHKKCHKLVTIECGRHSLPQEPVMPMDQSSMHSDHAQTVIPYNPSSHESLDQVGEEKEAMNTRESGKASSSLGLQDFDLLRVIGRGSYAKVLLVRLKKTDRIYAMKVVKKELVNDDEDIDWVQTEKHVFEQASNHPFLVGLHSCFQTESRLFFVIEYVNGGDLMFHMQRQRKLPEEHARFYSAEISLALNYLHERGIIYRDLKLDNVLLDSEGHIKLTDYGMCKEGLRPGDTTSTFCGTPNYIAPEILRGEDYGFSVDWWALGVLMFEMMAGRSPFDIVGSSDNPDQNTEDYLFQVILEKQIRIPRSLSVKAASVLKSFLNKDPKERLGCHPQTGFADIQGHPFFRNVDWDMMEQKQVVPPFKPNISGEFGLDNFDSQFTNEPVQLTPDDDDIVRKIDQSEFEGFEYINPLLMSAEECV
To be noted: at 0.1 µM.

In assay [13] the target is T2, Protein kinase C iota type (Homo sapiens). To be noted: at 1 µM.
For assay [14], the target named is Protein kinase C theta type (Homo sapiens) (UniProt Q04759). To be noted: at 0.1 µM.
Protein kinase C theta type (Homo sapiens), sequence (Q04759 whole entry, looked up): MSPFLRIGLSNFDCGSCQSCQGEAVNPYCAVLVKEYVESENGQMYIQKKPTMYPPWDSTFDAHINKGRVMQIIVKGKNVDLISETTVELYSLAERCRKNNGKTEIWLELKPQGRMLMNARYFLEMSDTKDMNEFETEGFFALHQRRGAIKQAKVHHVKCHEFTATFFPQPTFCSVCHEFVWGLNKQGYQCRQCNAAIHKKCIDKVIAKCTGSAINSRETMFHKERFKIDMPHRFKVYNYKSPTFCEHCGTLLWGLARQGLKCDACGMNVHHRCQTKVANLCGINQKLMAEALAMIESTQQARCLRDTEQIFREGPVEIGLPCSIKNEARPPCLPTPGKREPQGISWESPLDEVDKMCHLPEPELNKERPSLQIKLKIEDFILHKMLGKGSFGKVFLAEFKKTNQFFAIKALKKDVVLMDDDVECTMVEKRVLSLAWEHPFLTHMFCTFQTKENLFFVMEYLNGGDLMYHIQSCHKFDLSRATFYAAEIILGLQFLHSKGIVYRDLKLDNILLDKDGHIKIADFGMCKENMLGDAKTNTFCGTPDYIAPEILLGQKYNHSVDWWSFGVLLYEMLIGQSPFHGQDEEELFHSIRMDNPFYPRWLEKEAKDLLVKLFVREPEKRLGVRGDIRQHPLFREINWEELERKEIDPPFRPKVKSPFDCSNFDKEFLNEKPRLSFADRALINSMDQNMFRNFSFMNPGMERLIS
For assay [15] the target is unchanged. To be noted: at 1 µM.
Assay [16] has as its target Protein kinase C beta type (Homo sapiens) (UniProt P05771). To be noted: at 0.1 µM. The source holds these as a separate data set.
For assay [17] the target is unchanged. To be noted: at 1 µM. The source holds these as a separate data set.
The target of assay [18] is T3, Serine/threonine-protein kinase D1 (Homo sapiens) (UniProt Q15139).
T3 sequence (whole entry): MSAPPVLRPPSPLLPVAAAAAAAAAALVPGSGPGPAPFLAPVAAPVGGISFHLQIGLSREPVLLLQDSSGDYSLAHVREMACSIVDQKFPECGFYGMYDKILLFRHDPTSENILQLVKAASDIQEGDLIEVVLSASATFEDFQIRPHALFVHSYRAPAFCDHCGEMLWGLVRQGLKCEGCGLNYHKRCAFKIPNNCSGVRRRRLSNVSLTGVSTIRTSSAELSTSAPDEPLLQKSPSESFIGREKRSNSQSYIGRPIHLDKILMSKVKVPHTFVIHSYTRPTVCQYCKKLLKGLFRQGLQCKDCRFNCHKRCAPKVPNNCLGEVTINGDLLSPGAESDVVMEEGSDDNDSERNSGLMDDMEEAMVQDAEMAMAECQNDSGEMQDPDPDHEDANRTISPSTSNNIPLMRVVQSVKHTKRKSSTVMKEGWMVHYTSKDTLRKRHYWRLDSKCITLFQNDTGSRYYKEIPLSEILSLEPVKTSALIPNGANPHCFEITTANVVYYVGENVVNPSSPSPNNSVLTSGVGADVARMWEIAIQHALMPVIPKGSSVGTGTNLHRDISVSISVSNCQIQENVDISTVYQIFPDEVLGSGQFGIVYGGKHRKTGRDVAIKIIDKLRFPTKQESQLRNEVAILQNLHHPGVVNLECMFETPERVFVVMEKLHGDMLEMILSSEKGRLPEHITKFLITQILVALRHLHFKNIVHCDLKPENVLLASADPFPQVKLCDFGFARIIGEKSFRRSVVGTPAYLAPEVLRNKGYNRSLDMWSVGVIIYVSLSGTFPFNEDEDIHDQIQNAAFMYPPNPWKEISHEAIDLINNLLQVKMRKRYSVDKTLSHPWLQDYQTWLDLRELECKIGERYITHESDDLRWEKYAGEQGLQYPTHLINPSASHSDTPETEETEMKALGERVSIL
To be noted: at 0.1 µM.

In assay [19] the target is T3, Serine/threonine-protein kinase D1 (Homo sapiens). To be noted: at 1 µM.
In assay [20] the target is T4, Serine/threonine-protein kinase D2 (Homo sapiens) (UniProt Q9BZL6).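 Further: reported percent inhibition values are means, part of the GSK PKIS kinase panel screen.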
T4 sequence (whole entry): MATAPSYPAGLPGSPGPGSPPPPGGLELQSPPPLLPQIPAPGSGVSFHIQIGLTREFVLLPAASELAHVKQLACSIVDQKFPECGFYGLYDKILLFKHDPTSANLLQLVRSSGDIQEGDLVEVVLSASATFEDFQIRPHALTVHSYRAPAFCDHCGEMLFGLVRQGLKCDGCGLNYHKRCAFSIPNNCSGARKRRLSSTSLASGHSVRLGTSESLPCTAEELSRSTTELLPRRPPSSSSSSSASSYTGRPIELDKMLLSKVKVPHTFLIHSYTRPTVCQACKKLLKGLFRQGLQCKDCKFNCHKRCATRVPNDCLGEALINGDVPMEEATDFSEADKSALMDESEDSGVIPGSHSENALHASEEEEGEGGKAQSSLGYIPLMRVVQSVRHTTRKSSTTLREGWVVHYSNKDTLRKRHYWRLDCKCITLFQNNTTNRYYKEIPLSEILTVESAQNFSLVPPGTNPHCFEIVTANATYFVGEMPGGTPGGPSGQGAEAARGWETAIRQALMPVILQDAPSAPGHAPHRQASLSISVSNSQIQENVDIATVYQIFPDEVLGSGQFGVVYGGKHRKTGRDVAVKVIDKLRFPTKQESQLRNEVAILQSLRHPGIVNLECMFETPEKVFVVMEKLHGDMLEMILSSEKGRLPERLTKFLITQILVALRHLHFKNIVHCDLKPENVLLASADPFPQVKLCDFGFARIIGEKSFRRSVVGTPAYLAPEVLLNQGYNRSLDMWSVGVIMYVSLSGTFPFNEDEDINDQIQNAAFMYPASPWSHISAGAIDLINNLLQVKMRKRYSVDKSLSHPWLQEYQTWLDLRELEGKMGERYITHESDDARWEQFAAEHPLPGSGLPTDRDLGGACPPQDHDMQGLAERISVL
To be noted: at 0.1 µM.

Protein kinase C eta type (Homo sapiens), sequence (P24723 whole entry): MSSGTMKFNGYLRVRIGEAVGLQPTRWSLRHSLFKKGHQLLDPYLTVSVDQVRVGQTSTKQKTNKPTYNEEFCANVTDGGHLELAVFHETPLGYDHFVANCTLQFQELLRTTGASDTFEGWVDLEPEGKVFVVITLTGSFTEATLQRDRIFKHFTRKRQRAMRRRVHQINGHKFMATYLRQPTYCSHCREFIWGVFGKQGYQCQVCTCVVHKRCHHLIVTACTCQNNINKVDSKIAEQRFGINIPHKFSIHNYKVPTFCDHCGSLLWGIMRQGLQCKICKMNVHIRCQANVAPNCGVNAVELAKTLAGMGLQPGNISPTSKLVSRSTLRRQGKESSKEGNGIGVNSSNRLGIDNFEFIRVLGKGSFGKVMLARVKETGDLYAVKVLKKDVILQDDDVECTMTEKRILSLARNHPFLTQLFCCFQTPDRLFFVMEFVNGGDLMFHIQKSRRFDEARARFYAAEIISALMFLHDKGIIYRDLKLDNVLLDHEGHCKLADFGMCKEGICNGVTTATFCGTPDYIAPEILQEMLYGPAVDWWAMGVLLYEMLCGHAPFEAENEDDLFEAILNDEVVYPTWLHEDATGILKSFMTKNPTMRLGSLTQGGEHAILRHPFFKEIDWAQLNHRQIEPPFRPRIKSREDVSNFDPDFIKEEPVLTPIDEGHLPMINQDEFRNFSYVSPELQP

`CS(=O)(=O)CCNCc1nc(-c2ccc3ncnc(Nc4ccc(F)c(Cl)c4)c3c2)cs1`: the inhibition in assay [1] is 1.98%; in [2], 1.17%; in assay [3], 1.29%; in assay [4] it was 0.29%; in [5], 0.92%; in assay [6] it was 1.56%. In addition, the inhibition in [7] is 2.07%; in [8], 1.59%; in assay [9] it was 3.26%; in [10], 2.71%; in assay [11] it was 0.73%; in assay [12], -0.92%. Further, the inhibition is -0.18% in [13]; 0.64% in [14]; 2.27% in assay [15]; -0.23% in assay [16]; 2.18% in assay [17]; 1.88% in [18]. The values for the inhibition in assay [19] and in assay [20] were 2.6% and 0.4%, respectively.

For `COc1ccc(-c2nn3ncccc3c2-c2ccnc(Nc3ccc(Cl)c(C(F)(F)F)c3)n2)cc1`, the inhibition in assay [1] was 0.17%; in [2] it was 1.59%; in assay [3] it was 1.26%; in assay [4], 0.22%; in assay [5] it was -0.2%; in assay [6], 0.17%. Moreover, the inhibition is 3.13% in assay [7]; 2.79% in assay [8]; 2.3% in assay [9]; 1.74% in assay [10]; -0.57% in [11]; 0.28% in [12]. The inhibition in assay [13] is -1.6%; in [14], 1.56%; in assay [15], 2.55%; in assay [16] it was 0.91%; in assay [17], 0.81%; in assay [18], 2.22%. For the same compound, the inhibition worked out at 3.95% in assay [19] and 2.47% in assay [20].

For `NC(=O)c1cccc(Nc2nccc(Nc3cccc4[nH]ncc34)n2)c1`, the inhibition is -1.42% in [1]; 7.26% in assay [2]; 10.7% in assay [3]; -0.39% in assay [4]; 14.6% in [5]; 0.67% in [6]. The inhibition is 2.07% in assay [7]; -3% in assay [8]; 5.2% in assay [9]; 0.25% in assay [10]; 9.98% in assay [11]; -0.89% in [12]. For the same compound, the inhibition in [13] is -1.43%; in assay [14], 0.02%; in assay [15] it was 6.28%; in assay [16], -1.01%; in [17] it was 7.52%; in assay [18], -1.68%. The inhibition in assay [19] was 6.22%; in assay [20], -1.94%.

For `CN(C)c1cc2c(Nc3ccc4nc(Cc5ccccc5)[nH]c4c3)ncnc2cn1`, the inhibition in assay [1] is 4.68%; in assay [2] it was 3.66%; in assay [3], 2.62%; in assay [4] it was 1.27%; in assay [5], 2.33%; in assay [6] it was -1.06%. Moreover, the inhibition in assay [7] was determined as 2.6%; in assay [8] it was 3.25%; in assay [9], 3.62%; in assay [10] it was 3.66%; in [11] it was 4.36%; in assay [12], 2.13%. In addition, the inhibition in [13] came out at 2.77%; in [14], 2.25%; in assay [15], 4.22%; in [16] it was 1.18%; in [17], 3.96%; in assay [18] it was 4.29%. The inhibition in assay [19] was 6.67%; in assay [20], 5.21%.

Regarding `COC(=O)Nc1nc2cc(Oc3cccc(NC(=O)Nc4cc(C(F)(F)F)ccc4F)c3)ccc2[nH]1`, the inhibition in assay [1] was determined as 1.08%; in [2] it was 2.29%; in assay [3], 4.75%; in [4] it was 0.42%; in [5], 0.96%; in assay [6], 0.04%. Besides, the inhibition was 2.71% in [7]; 0.61% in assay [8]; -1.2% in [9]; 1.08% in assay [10]; 2.09% in [11]; -0.71% in assay [12]. Besides, the inhibition in [13] is -0.55%; in [14] it was -0.27%; in [15], -0.91%; in assay [16], 3.01%; in [17], 1.79%; in [18], 0.22%. Also, the inhibition in [19] came out at 1.03%; in [20] it was 0.66%.

Regarding `CCc1cccc(NC(=O)Nc2ccc(Oc3ccc4nc(NC(=O)OC)[nH]c4c3)cc2)c1`, the inhibition in assay [1] was 2.37%; in assay [2], 2.93%; in assay [3], 0.86%; in [4], 0.7%; in [5], 0.72%; in [6], 0.28%. Besides, the inhibition in [7] is 1.12%; in assay [8] it was 2.69%; in assay [9], 2.14%; in assay [10] it was 1.95%; in assay [11], 2%; in assay [12], 0.46%. The inhibition in assay [13] was -1.58%; in assay [14] it was 0.42%; in [15] it was 1.12%; in [16], -0.27%; in [17], -1.17%; in assay [18], 1.25%. Also, the inhibition was 1.01% in [19] and 0.52% in [20].

On to `Cc1nn(C)c2cc(N(C)c3ccnc(Nc4cccc(S(N)(=O)=O)c4)n3)ccc12`, for which the inhibition was determined as 1.33% in [1]; 2.03% in assay [2]; 6.18% in assay [3]; 1% in assay [4]; 6.39% in assay [5]; 1.44% in [6]. Moreover, the inhibition in assay [7] came to 6%; in assay [8], 4.55%; in assay [9] it was 2.34%; in [10], 4.1%; in [11], 10.3%; in assay [12], 2.3%. Also, the inhibition in assay [13] was found to be 3.87%; in assay [14], 1.21%; in assay [15], 2.49%; in assay [16] it was 2.72%; in assay [17], 6.99%; in assay [18] it was 2.29%. The inhibition was determined as 4.44% in [19] and 3.66% in assay [20].
